PubChem BioAssay AID1963576 (National Center for Advancing Translational Sciences (NCATS), 2024)
The campaign covered roughly 46,000 compounds. About 60 (0.1%) were called active. Where a call stands in place of a potency, no number is given. Inconclusive results (about 3%) are left out. Calls come from the whole dose curve; as a rule, active = well fitted inhibition curve with a large enough effect; inconclusive = small, poorly fitted or top-dose-only effect; inactive = no such curve, though single readings can be large or run the other way. The sample as a whole holds a higher share of actives than the screen did.

assay: Primary qHTS assay for Inhibitors of ovarian cancer metastasis using an organotypic tumor microenvironment (TME) model.; note: nearly all actives have a fitted effect of over 65% in size;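 for potency: count of GFP cancer cells still attached after washing and fixation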; conditions: SKOV3ip1-GFP adhesion/invasion on 3D omental model, fluorescence; series mostly up to 45.8 µM
From the text: PI: Ernst Lengyel MD., Ph.D. Department of Obstetrics and Gynecology, Section of Gynecologic Oncology University of Chicago Medicine, Chicago, Illinois. The tumor microenvironment (TME) is a key determinant of metastatic efficiency. We performed a quantitative high-throughput screen (qHTS) of diverse medicinal chemistry tractable scaffolds (44,420 compounds) and pharmacologically active small molecules (386 compounds) using a layered organotypic, robust assay representing the ovarian cancer metastatic TME. This 3D model contains primary human mesothelial cells, fibroblasts, and extracellular matrix, to which fluorescently labeled ovarian cancer cells are added. Initially, 100 compounds inhibiting ovarian cancer adhesion/invasion to the 3D model in a dose-dependent manner were identified. Of those, eight compounds were confirmed active in five high-grade serous ovarian cancer cell lines and were further validated in secondary in vitro and in vivo biological assays. […] Specifically, NCGC00117362 and PP-121 inhibited ovarian cancer adhesion, invasion, and proliferation, whereas milciclib inhibited ovarian cancer invasion and proliferation. […] To evaluate the clinical potential of NCGC00117362, structure - activity relationship studies were performed. […] The three compounds identified have promise as therapeutics for prevention and treatment of ovarian cancer metastasis.
PROTOCOL TABLE (as described by Inglese J, Shamu CE and Guy RK. 2007) SEQUENCE No. (e.g., 1, 2, 3, etc.); […] (e.g., Cells, Incubation, Reagent, etc.); VALUE; DESCRIPTION. 1; Cells; 4 uL; primary human omental fibroblast, black, clear bottom, low base, 1536-well Aurora assay plate. 2; Incubation; 48 hr; 37C. 3; Cells; 3 uL; 1,200 SKOV3ip1-GFP cells. 4; Compounds; 23nL; acoustic dispenser. 5; Incubation; 2 hr; room temperature. 6; Incubation; 16 hr; 37C. 7; Wash; 5 uL; 1x PBS. 8; Fixing; 5 uL; 4% paraformaldehyde (PFA). 9; Incubation; 15 min; room temperature 10; Wash, 5 uL; 1x PBS. 11; Detection; Fluorescence, excitation filter 488 nm, emission filter 509 nm. NOTES (numbers refer to Sequence numbers above) 1. For the 1,536-well format, 40 primary human omental fibroblasts and 400 mesothelial cells were seeded with 0.02 µg fibronectin and 0.02 µg collagen type I in 4 µL of growth media (2.3 mm2; Supplementary Fig. S1A). 2. Assay plates were incubated for 48 hours at 37 C. 3. After incubation, 1,200 SKOV3ip1-GFP were seeded in 3 µL of serum-free media (growth media minus FBS) on top of primary human omental cells. 4. Compounds or controls were added to each well immediately after the addition of the cancer cells. Compounds were screened in four doses (0.36-46 µmol/L), and the plates contained the positive control (Tomatine) in eight doses (0.035-75 µmol/L) and DMSO (equal volume controls) 5 - 6. The plates were incubated at room temperature for 2 hours and then at 37 degrees C for 16 hours. 7 - 10. Following incubation, the media were aspirated and each well washed with PBS (5 µL) and then fixed with 4% paraformaldehyde (PFA; 5 µL). After 15 minutes, the PFA solution was aspirated, PBS (5 µL) was added. 11. The number of GFP-labeled cells analyzed using a fluorescent cytometer TTP LabTech Acumen eX3 using 488 nm excitation filter and 509 nm emission filter. Data was normalized to the DMSO treated for negative and Tomatine treated wells for positive control. REFERENCES: Inglese J, Shamu CE and Guy RK, Reporting data from high throughput screening of small molecule libraries, Nature Chemical Biology, 2007, 3(8): 438-441. doi.org/10.1038/nchembio0807-438. Yasgar A, Shinn P, Jadhav A, Auld DS, Michael S, Zheng W, Austin CP, Inglese J and Simeonov A, Compound Management for Quantitative High-Throughput Screening. J. Assoc. Lab. Auto., 2008, 13: 79-89. doi: 10.1016/j.jala.2007.12.004.
Potency is the fitted concentration of half-maximal effect.

Row | SMILES | Potency
1 | COc1ccc(Cn2ccc3nc(C)c(C(=O)Nc4ccc(C)c(F)c4)cc3c2=O)cc1 | inactive
2 | CC(C)Cn1c(=O)c2ccccc2n2c(CCC(=O)N3CCN(c4cccc(Cl)c4)CC3)nnc12 | inactive
3 | COc1ccc(NC(=O)C(=O)NCc2ccco2)cc1 | inactive
4 | Cc1cccc(NC(=O)c2cc3c(C)nn(-c4ccccc4)c3s2)c1 | inactive
5 | O=C(Nc1ccc(OC(F)(F)F)cc1)c1cc2c(=O)n3ccccc3nc2s1 | inactive
6 | COc1cc2ccccc2cc1C(=O)Nc1cccc(-c2nc3ccccc3o2)c1 | inactive
7 | CCOC(=O)c1cc2c(=O)n3ccccc3nc2n(Cc2ccco2)c1=NC(=O)c1ccc(F)cc1 | inactive
8 | Cc1ccc(NC(=O)c2oc3ccc(S(=O)(=O)N4CCCCC4)cc3c2C)cc1Cl | inactive
9 | COc1ccc(CN2CCc3nc(Nc4ccccc4)ncc3C2)c(OC)c1OC | inactive
10 | Fc1ccc(-n2ncc3c(Nc4ccc(Oc5ccccc5)cc4)ncnc32)cc1 | inactive
11 | COC(=O)c1cc(NC(=O)c2sc3ccccc3c2Cl)cc(C(=O)OC)c1 | inactive
12 | CCCN1CCN(CCCNC(=O)Cn2nc(CC)n3c(cc4occc43)c2=O)CC1 | inactive
13 | O=C(CC1Oc2ccc(Cl)cc2NC1=O)NCc1ccccc1 (stereo not drawn) | inactive
14 | COc1cc(Cl)c(NC(=O)C(NS(=O)(=O)c2cccs2)C(C)C)c(OC)c1 (stereo not drawn) | inactive
15 | COc1cccc(C(=O)NC2=NC(c3ccc(N(C)C)cc3)CC(=O)N2)c1 (stereo not drawn) | inactive
16 | Cc1cccc(N2CCN(S(=O)(=O)c3ccc4[nH]c5c(c4c3)CCCCC5)CC2)c1C | inactive
17 | CSc1ncc(Cl)c(C(=O)Nc2ccc(S(=O)(=O)N3CCCC(C)C3)cc2)n1 (stereo not drawn) | inactive
18 | Cc1c(Cl)cccc1NC(=O)C1CCCN(c2ncnc3onc(C)c23)C1 (stereo not drawn) | inactive
19 | Cc1ccc2nc(NC(=O)c3nc(SCc4ccccc4F)ncc3Cl)sc2c1 | inactive
20 | CC(C)(C)OC(=O)N1CCC(c2c(C(=O)N3CCN(c4cccc(Cl)c4)CC3)cnn2-c2cccc(Cl)c2)CC1 | inactive
21 | O=C(CCC(=O)N1CC2CCCN2c2ccccc21)NCc1ccccc1Cl (stereo not drawn) | inactive

Row | SMILES | Potency
22 | CSc1ccc(NC(=O)Cn2nnnc2-c2ccccc2F)cc1 | inactive
23 | CN(C(=O)CSc1nnc(NC(=O)Nc2ccccc2)s1)c1ccccc1 | inactive
24 | CCc1nccn1S(=O)(=O)c1cc(Br)ccc1Br | inactive
25 | COc1ccc(-c2nc(CN3CCC(C(=O)NCCN(CC(C)C)CC(C)C)CC3)c(C)o2)cc1OC | inactive
26 | O=C(c1ccc(C(F)(F)F)cc1)N1CCC(c2nc(-c3ccc(S(=O)(=O)N4CCCC4)cc3)no2)CC1 | inactive
27 | O=C(Nc1c(-c2ccc(F)cc2)nc2ccccn12)c1cccc(F)c1 | inactive
28 | COc1cc2nc(SCC(=O)Nc3ccccc3F)n3nc(-c4ccccc4)nc3c2cc1OC | inactive
29 | CC1=C(C(=O)OCc2ccc(C)cc2)C(c2ccccc2Cl)CC(=O)N1 (stereo not drawn) | inactive
30 | O=C(NCCc1ccccc1)c1ccc2c(c1)N(Cc1ccc(F)cc1)C(=O)c1ccccc1S2(=O)=O | inactive
31 | CCN1CCN(c2cc(C)c3cc(NC(=O)c4cc(Cl)ccc4OC)ccc3n2)CC1 | 3.55 µM (active)
32 | CCOC(=O)C1CCN(c2ncnc3c2c(-c2ccccc2)cn3-c2cccc(C)c2)CC1 | inactive
33 | CCC(C(=O)Nc1cccc(Cl)c1C)n1nc(-c2ccc(C)cc2)ccc1=O (stereo not drawn) | inactive
34 | O=C(NCCC1=CCCCC1)c1ccc2c(c1)N(Cc1ccccc1F)C(=O)c1ccccc1S2(=O)=O | inactive
35 | Cc1cc2nc(NC(=O)c3ccc(S(=O)(=O)N4CCOCC4)cc3)sc2cc1C | inactive
36 | Cc1nnc(SCC(=O)NCc2ccccc2Cl)c2nn(-c3ccccc3)c(C)c12 | inactive
37 | Cc1cccc(N2CCN(C(=O)c3cc4c(=O)oc5ccccc5c4s3)CC2C)c1 (stereo not drawn) | inactive
38 | CC(=O)c1ccc(N2CCN(c3nc4c(S(=O)(=O)c5ccccc5)nnn4c4ccc(Cl)cc34)CC2)cc1 | inactive
39 | O=C(CC1C(=O)N(c2ccccc2)C(=O)N1CCc1cccs1)Nc1ccc(F)cc1 (stereo not drawn) | inactive
40 | CCc1ccc(S(=O)(=O)c2nnn3c2nc(N2CCN(CC)CC2)c2sccc23)cc1 | inactive
41 | COc1ccc(C2=CC(c3ccccc3Cl)n3nc(-c4ccc(Cl)cc4)nc3N2)cc1 (stereo not drawn) | inactive
42 | CN(CC(=O)Nc1ccccc1F)S(=O)(=O)c1ccc2c(c1)c(=O)n(C)c(=O)n2C | inactive

Row | SMILES | Potency
43 | O=C(CCSCc1cccc(F)c1)NCc1ccccc1 | inactive
44 | CCN1C(=O)c2ccccc2S(=O)c2ccc(C(=O)NCc3ccc(F)cc3)cc21 (stereo not drawn) | inactive
45 | CCCCCn1c(=O)[nH]c2cc(C(=O)Nc3cc(C)cc(C)c3)ccc2c1=O | inactive
46 | O=C(CN1c2ccccc2S(=O)(=O)c2ccccc21)Nc1cccc(C(F)(F)F)c1 | inactive
47 | CC=C(C(=CC)c1ccc(O)cc1)c1ccc(O)cc1 | inactive
48 | Cc1cccc(N(C)C(=O)c2cc(S(=O)(=O)N3CCCCC3)c[nH]2)c1 | inactive
49 | CCOc1ccccc1N(C)C(=O)c1cc2c(s1)-c1ccccc1OC2 | inactive
50 | CCc1ccccc1NC(=O)c1cnn(-c2ccc(F)cc2)c1C1CCNCC1 | inactive
51 | N#Cc1nc(/C=C/c2ccc(F)cc2)oc1NCc1ccc(F)cc1 | inactive
52 | CCC(=O)Nc1ccccc1-c1nc2ccccc2n(CC(=O)Nc2ccc(C)c(C)c2)c1=O | inactive
53 | O=C(CCc1ccccc1)NCc1ccc2c(c1)CCN2C(=O)c1ccccc1 | inactive
54 | Cc1ccc(C)c(Cn2c(C)c(CNCc3ccc(F)cc3)c(C(=O)O)c2C)c1 | inactive
55 | COc1ccc(/C=C/c2nc(C#N)c(NCc3ccc(F)cc3)o2)cc1OC | inactive
56 | CCc1cccc(NC(=O)CN(c2ccc(C)c(C)c2)S(=O)(=O)c2ccsc2C(=O)OC)c1 | inactive
57 | Cc1ccc(CNS(=O)(=O)c2ccc(C(=O)N(C)C)s2)cc1 | inactive
58 | Cc1ccc2cccc(NC(=O)c3cccc4ccccc34)c2n1 | inactive
59 | COc1ccc2c(CNCCc3ccccc3C)c(C(=O)O)n(Cc3ccccc3C)c2c1 | inactive
60 | COc1ccc(C2CC(=O)Nc3c2c(=O)nc2c(C)cccn32)cc1OC (stereo not drawn) | inactive
61 | COc1cccc(Nc2nc3ccccc3c3nncn23)c1 | inactive
62 | Cc1ccc(S(=O)(=O)N2CCC(C(=O)Nc3cc(C)ccc3C)CC2)cc1 | inactive
63 | CCOC(=O)c1c(N)n(-c2cccc(C)c2C)c2nc3ccccc3nc12 | inactive
